# Assay outcomes (PubChem BioAssay)
# Lmaj promast – Leishmania major promastigote growth inhibition; Leishmania major promastigotes, resazurin fluorescence viability; inhibition, % at 10 µM; hit rate 9% among 200,000; AID 1063; in the data active = inhibition above about 50%;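 also: promastigotes grown with compound for 44 hours at 28 °C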
# Insulin prom inh – TRM-6 insulin promoter activity inhibition | TRM-6 cells (human fetal islet line), insulin promoter-eGFP reporter, imaging; reporter expression induced with tamoxifen | hit rate 0.9% among 130,000 | inhibition, % at 2 µM | AID 1273;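 active = inhibition above the mean plus 3 SD, with well images judged a real hit on visual review, cut at about 60% in these data, passing the limit was not always enough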
# WT yeast gro inh – growth inhibition of WT yeast, mitochondrial fusion screen; hit rate 2.1% among 190,000; AID 1362; inhibition, % at 10 µM; mitochondrial fusion phenotypic screen, WT strain; in the data active = inhibition above about 58%; tested in S. cerevisiae
# Ins promoter up – MIN6 insulin promoter up-regulation | hit rate 0.3% among 190,000 | MIN6 insulin promoter-GFP reporter, high-content imaging; stronger effect = higher value | AID 1625 | z-score at 5 µM;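 active = z-score above 3 at 5 µM with at least 500 cells counted in the well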
# Cl transport mod – modulators of human KCC2 chloride dependent transport; Q9H2X9; KCC2 cells, thallium flux FluoZin-2 fluorescence; B-score of Tl+ flux slope (higher = more flux/activation; lower = inhibition) at 10 µM; hit rate 2.2% among 190,000; AID 1456;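 active = thallium flux slope and its plate-corrected score both differing from the plate sample mean at a set confidence after two filtering rounds, in either direction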;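 also: slope of fluorescence scaled to starting intensity during 10 to 20 s after thallium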
# Target sequence (Q9H2X9 whole entry, looked up): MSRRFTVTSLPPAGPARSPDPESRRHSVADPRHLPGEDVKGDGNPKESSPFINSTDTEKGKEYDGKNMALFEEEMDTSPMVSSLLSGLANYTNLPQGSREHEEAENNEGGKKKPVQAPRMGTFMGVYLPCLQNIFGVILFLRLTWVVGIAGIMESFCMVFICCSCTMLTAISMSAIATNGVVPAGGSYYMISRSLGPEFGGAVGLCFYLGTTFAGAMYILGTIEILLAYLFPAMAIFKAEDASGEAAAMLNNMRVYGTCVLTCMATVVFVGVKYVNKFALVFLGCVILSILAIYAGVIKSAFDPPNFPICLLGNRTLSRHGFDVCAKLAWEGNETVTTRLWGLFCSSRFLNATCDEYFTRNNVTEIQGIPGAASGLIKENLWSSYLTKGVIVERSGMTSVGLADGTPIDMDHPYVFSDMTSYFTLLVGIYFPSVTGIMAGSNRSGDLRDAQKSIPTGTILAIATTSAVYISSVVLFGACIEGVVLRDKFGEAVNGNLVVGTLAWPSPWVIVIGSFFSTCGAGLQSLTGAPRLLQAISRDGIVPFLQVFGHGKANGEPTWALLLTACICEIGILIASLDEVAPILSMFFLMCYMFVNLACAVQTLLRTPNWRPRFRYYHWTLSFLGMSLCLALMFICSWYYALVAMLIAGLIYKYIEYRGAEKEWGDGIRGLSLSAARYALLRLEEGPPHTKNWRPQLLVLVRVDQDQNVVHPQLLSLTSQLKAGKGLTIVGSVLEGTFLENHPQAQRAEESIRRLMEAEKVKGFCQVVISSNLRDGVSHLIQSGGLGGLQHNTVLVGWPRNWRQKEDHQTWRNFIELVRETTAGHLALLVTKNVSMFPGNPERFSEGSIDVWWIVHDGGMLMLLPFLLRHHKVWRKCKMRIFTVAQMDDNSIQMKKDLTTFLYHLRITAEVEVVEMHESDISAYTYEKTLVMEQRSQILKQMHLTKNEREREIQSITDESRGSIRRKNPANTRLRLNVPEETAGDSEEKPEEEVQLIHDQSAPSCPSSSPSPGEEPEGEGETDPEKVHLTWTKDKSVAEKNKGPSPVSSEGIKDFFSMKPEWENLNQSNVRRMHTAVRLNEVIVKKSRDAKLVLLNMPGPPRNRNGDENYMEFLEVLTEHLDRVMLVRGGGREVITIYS
# ROMK primary – human ROMK K+ channel modulation, primary screen; P48048; Tet-inducible ROMK, thallium flux fluorescence; actives lie on both sides; B-score at 10 µM; hit rate 2% among 130,000; AID 1918;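 active = signal ratio slope over the read window, or its plate-corrected B-score, at least 3 SD from the plate mean, either direction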;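 also: B-score of the F/F0 ratio slope over 7 to 12 s after thallium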
# ROMK retest – confirmation of human ROMK potassium channel modulators | shares compounds with ROMK primary | ROMK thallium flux, fluorescence ratio; stronger effect = lower value | normalized thallium flux (F/F0 slope) at 10 µM | hit rate 54% among 3,000;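 active = Flux at 10 µM at least 3 SD below or above vehicle control mean in one or both replicates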
# * hit, by the source's call; ? = inconclusive; / = no result shown. Compounds with a hit are over-represented: about 12% of the library has one in this group of screens.
SMILES,Lmaj promast,Insulin prom inh,WT yeast gro inh,Ins promoter up,Cl transport mod,ROMK primary,ROMK retest
CN(Cc1ccccc1NS(=O)(=O)c1ccc2ccccc2c1)C1CCCCC1,9,-73,25,-1.5,-1,-2.9*,?
COC(=O)Cn1cc(C(=O)c2ccco2)c2ccccc21,-4,/,2,0.34,-0.013,1.1,/
Cc1ccc(/C(O)=C/c2nc3cc(C)ccc3oc2=O)cc1,/,/,/,0.67,0.42,-2.4*,0.048*
CN=c1scc(C)n1/N=C/c1ccc(O)cc1O,58*,18,7,-0.17,/,/,?
OC(COC(c1ccc(Cl)cc1)c1ccc(Cl)cc1)CN1CCc2ccccc2C1 (stereo not given),50,-33,91,-1.2,-0.1,-1.5,/
O=C(NC(=S)Nc1cccc2cnccc12)c1ccccc1,-5,/,-3,-0.01,1.5,0.55,/
Cc1nnc(SCC(=O)N2c3ccccc3C(C)(c3ccccc3)CC2(C)C)s1 (stereo not given),42,-7,40,-0.21,-0.83,-0.87,/
CC1=CS(=O)(=O)CC1Sc1nc2ccccc2[nH]1 (stereo not given),12,-17,-5,-0.29,-0.16,0.21,/
Cc1cc(-c2nn(-c3ccccc3F)cc2CN2CCN(c3ccncc3)CC2)c(C)s1,41,/,36,-0.65,/,-3.1*,0.064*
NNC(=O)c1cc(-c2ccccc2)sc1N,/,/,/,-0.41,-0.13,-0.75,/
CCOC(=O)c1c(C)n(C)c2ccc(OCC(O)Cn3c(C)nc4ccccc43)cc12 (stereo not given),10,13,2,-2.1,0.66,-2.3,/
Cc1ccc(CN2CCc3c(OCC(=O)Nc4cc(C)ccc4C)cccc3C2=O)cc1,12,16,0,0.41,0.54,-0.85,/
CC(C)(C)NC(=S)N/N=C\c1ccc(-c2ccc([N+](=O)[O-])cc2)o1,/,/,/,/,0.85,-3.5*,0.048*
Cc1cccc(CN2C(=O)N/C(=C/c3ccc(C)s3)C2=O)c1,8,-96,/,/,0.032,/,/
O=C(CNCc1ccccc1Cl)Nc1ccc2c(c1)OCCO2,/,/,/,0.34,-1.5,/,/
COc1cc(CNc2nc(C)c([N+](=O)[O-])c(C)c2C#N)cc(OC)c1OC,45,19,-4,-0.74,-0.71,-0.62,/
Cc1cc(/C=N\NC(=O)CC(=O)NC2CCCCC2)c(C)n1-c1ccc(Cl)cc1,-4,/,10,0.23,/,/,/
Cc1nc2ccccc2nc1N1CCCCC1,-3,/,12,0.2,/,/,/
CC(CS(=O)(=O)c1cccc2cccnc12)N1CCCCC1 (stereo not given),-7,/,-2,/,-0.86,/,/
O=C(O)CN1C(=O)CCS(=O)c2ccccc21 (stereo not given),-3,-30,-9,-2,0.31,/,/
CC(C)(C)c1ccc(C(=O)Oc2ccccc2CCC(=O)O)cc1,/,/,/,0.01,-3.3,0.024,/
O=C(N/N=C\CCc1ccccc1)c1ccco1,-3,-33,0,0.17,0.27,/,/
Cc1cc(CNCc2c(C(=O)N3CCCCCCC3)nc3ccc(Cl)cn23)nn1C,-1,40,-8,-0.52,0.068,1.9*,0.081
O=C(O)c1cc(N2N=C(C(F)(F)F)/C(=C/C=C/c3ccco3)C2=O)ccc1Cl,-13,40,11,/,-1.4,-5.3*,0.049*
Cc1cc(NCCCn2ccnc2)n2nc(C)c(-c3ccccc3)c2n1,14,73,-5,/,-0.92,/,/
SMILES,Lmaj promast,Insulin prom inh,WT yeast gro inh,Ins promoter up,Cl transport mod,ROMK primary,ROMK retest
Cc1ccc(SCCc2cc[n+](CC(=O)c3ccccc3)cc2)cc1,28,-157,11,0.37,-0.47,/,/
CS(=O)(=O)N(CC(=O)N1CCN(c2ccccc2F)CC1)c1cc(C(F)(F)F)ccc1Cl,5,61,2,1.1,-0.51,0.72,/
O=C1NC(=S)S/C1=C\c1coc2ccc(O)cc2c1=O,/,/,/,0.1,-5.7,/,0.032*
CCc1ccc(S(=O)(=O)NCCc2csc(-c3ccccc3)n2)s1,-1,-160,-11,-0.8,-1.8,-3.4*,0.071
COc1cccc(C2=NOC(C(=O)NCc3ccco3)C2)c1 (stereo not given),-2,29,10,/,/,5*,0.081
Clc1cccc(-c2cc3nc4c(c(N5CCOCC5)n3n2)CCCC4)c1,25,22,85*,0.26,-0.17,-3.9*,0.064*
Nc1nsnc1C(=O)NCCO,-3,17,-11,0.31,0.48,/,/
O=C1c2ccccc2NC(c2ccco2)N1O (stereo not given),2,41,2,0.74,0.72,0.035,/
Cc1cc[n+](CC(=O)N2CCCc3ccccc32)cc1,0,2,6,-0.34,0.02,0.32,/
CCSc1nnc2nc(C)cc(C)n12,-3,46,0,0.21,0.51,1.9*,0.08
COc1ccc(C(=O)/C=C/c2ccc(OC)c(COc3ccccc3F)c2)cc1,45,0,5,0.21,1.4,0.63,/
CCC1CCCCN1S(=O)(=O)c1ccc(S(=O)(=O)N(Cc2cccs2)C2CC2)cc1 (stereo not given),100*,/,-63,-1.1,-0.098,/,?
Cc1ccc(NC(=O)CCc2ccc(S(=O)(=O)N3CCOCC3)cc2)c(C)c1,-2,-65,-9,-0.3,-0.089,3.2*,0.086
CN(C)CCCNC(=O)/C(=C\c1ccc(-c2ccc(Br)cc2)o1)NC(=O)c1ccccc1,100*,0,-11,/,-1.3,-3.9*,0.054*
CSc1nncc(-c2ccc(F)c(F)c2)n1,-1,14,-41,/,/,-0.59,/
CC(C)=CCC/C(C)=C/CCC(C)NCCN1CCNCC1 (stereo not given),101*,/,32,-1.1,/,-3.3*,0.054*
CCOC(=O)C(NC(=O)c1ccccc1)(N1CCCC1=O)C(F)(F)F (stereo not given),-1,7,1,/,0.59,/,/
Cc1cc(/C=N/NC(N)=S)c(C)n1-c1ccc(Cl)cc1,89*,46,2,0.23,0.35,1.7*,0.091
c1nnc(NC2=NCCC2)s1,0,50,-6,1.1,0.85,1.6*,0.078
CCN(CC(=O)Nc1c(F)cccc1F)C(=O)CCc1c[nH]c2ccccc12,10,/,-11,0.86,0.66,-0.75,/
Cc1ccc(SCc2ccc(C(=O)N3CCCC3)cc2)cc1,3,-62,29,-0.22,-1.2,-0.28,/
Cc1ccc(CSc2nnc(NC(=O)C3COc4ccccc4O3)s2)cc1 (stereo not given),-3,/,14,0.89,0.41,1.4,/
Cc1ccc(-c2[nH]nc3c2C(c2ccccc2OC(=O)N2CCOCC2)C(C#N)=C(N)O3)cc1 (stereo not given),7,/,9,/,-1,/,/
